Screening results (PubChem BioAssay)
MITF inh = MITF inhibitors, primary screen, biochemical, AlphaScreen, human; Microphthalmia-associated transcription factor (Homo sapiens), O75030; inhibition, % at 2.6 µM; 0.91% of 650,000 active; AlphaScreen MITF homodimerization, bead proximity signal; in the data active = inhibition above about 50%;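 also: 0% = vehicle wells with protein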
Target sequence (O75030 whole entry, looked up): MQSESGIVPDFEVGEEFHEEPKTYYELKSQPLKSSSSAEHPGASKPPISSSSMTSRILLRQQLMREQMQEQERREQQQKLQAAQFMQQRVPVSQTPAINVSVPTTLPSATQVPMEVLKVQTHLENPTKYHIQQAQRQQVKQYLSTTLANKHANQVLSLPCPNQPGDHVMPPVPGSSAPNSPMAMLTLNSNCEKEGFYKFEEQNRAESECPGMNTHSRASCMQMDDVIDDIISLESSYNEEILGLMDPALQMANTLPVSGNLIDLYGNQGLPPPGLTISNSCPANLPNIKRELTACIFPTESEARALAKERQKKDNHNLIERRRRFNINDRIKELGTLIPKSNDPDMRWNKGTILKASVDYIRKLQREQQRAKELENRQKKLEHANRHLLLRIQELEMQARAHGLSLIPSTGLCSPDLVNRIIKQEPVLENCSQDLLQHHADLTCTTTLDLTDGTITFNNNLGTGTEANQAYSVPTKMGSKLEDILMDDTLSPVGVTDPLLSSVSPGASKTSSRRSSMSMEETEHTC
FBW7 activator = FBW7 E3 ligase activators, primary screen, biochemical, AlphaScreen, human | normalized activity (activation), % at 26.1 µM | 0.13% of 650,000 active | AlphaScreen FBW7–phospho-cyclin E peptide binding, activator screen | AID 1259310, 2017 | F-box/WD repeat-containing protein 7 (Homo sapiens), Q969H0; in the data active = normalized activity above about 1.9%;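 also: purified mutant Fbw7 with reduced substrate affinity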
GPR151 activ = activators of human GPR151, primary screen, cell-based, PathHunter beta-arrestin, luminescence; G-protein coupled receptor 151 (Homo sapiens), Q8TDV0; PathHunter beta-arrestin GPR151 cells; activation, % at 11.2 µM; 1% of 650,000 active; AID 1508602, 2020; in the data active = activation above about 4.9%;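 also: 0% = median of compound wells and 100% = cells with positive control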
TEAD-YAP inh = TEAD-YAP interaction inhibition, primary screen, TEAD-YAP interaction inhibitor project, luminescence, HEK-TIYL cells; TEAD-Gal4/YAP UAS-luciferase luminescence; inhibition, % at 9.12 µM; 1.4% of 640,000 active; AID 1259422, 2018; in the data active = inhibition above about 32%;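 also: 0% = median of test compound wells and 100% = reference inhibitor wells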
The depositor's hits bear a star. Most compounds without a hit are left out; they make up all but 3.5% or so of the library.

SMILES	MITF inh	FBW7 activator	GPR151 activ	TEAD-YAP inh
O=C(COc1ccc(F)cc1F)Nc1ccc(F)cc1	9	0	-2	-43
CC(=O)N1/C(=C/c2ccc(N(C)C)cc2)C(=O)c2ccccc21	43	0	-1	46*
COc1ccc(Nc2ncc(C(=O)NCC3COc4ccccc4O3)c3ccccc23)cc1 (stereo not given)	-2	0	0	10
CCOc1ccc(C2C(C(=O)Nc3cccc(Cl)c3)c3ccccc3C(=O)N2CCN2CCOCC2)cc1 (stereo not given)	12	0	1	4
COc1ccc(C(=O)c2sc3nc(C)cc(-c4cccs4)c3c2N)cc1	2	0	0	-2
COc1ccc(/C=C2\Oc3cc(OC(C)=O)ccc3C2=O)cc1	-16	0	-2	51*
O=C(NCc1ccco1)c1cc2cc(Br)cc(Br)c2oc1=Nc1cccc2nonc12	-3	0	-2	-23
COC(=O)C1CCCN1C(=O)c1ccccc1 (stereo not given)	10	0	1	-14
COc1ccc(C2CC(=O)C3=C(C2)NC(C)=C(C(=O)OC2CCCCC2)C3c2cccc(C)c2)cc1OC (stereo not given)	7	0	0	46*
O=C(c1cccs1)N1CCCCC1c1nc2ccccc2[nH]1 (stereo not given)	1	0	0	6
O=C(Cc1ccccc1)NNC1=C(C(=O)C(F)(F)F)CCC1	6	0	0	-14
O=C(CSc1nnnn1-c1ccccc1)Nc1cccc(NC(=O)C23CC4CC(CC(C4)C2)C3)c1	8	0	-1	72*
COc1ccc(OC)c(NC(=O)CSc2ccc3nnc(-c4ccncc4)n3n2)c1	-4	0	0	-2
c1cc(-c2ccc3cnc(Nc4ccc(-n5cnc(N6CCOCC6)n5)cc4)nc3c2)co1	37	0	2	-1
CC(C)C(=O)NCc1ccc2[nH]c3c(c2c1)CCCC3	16	0	-2	4
Nc1ncnc(N/N=C/c2cccc(Br)c2)c1[N+](=O)[O-]	18	0	-4	36*
CN(C)S(=O)(=O)c1cccc(-c2cn3cc(Cl)ccc3n2)c1	15	0	-1	-44
CNC(=O)c1ccncc1Nc1cc(Nc2ccc3c(c2)CC(=O)N3)ncc1C(F)(F)F	2	0	3	-7
COc1cc2nc(NCCCN3CCCCC3)n3nc(-c4cccnc4)nc3c2cc1OC	16	0	2	37*
Cc1ccnc(NC(c2ccc(C(C)(C)C)cc2)c2ccc3cccnc3c2O)c1 (stereo not given)	-9	0	0	19
CCOc1ccc(/C=C/C(=O)Oc2ccc(F)cc2)cc1	-1	0	1	7
CC(C)N(CCNc1nc(Nc2ccccn2)nc2c1ncn2C(C)C)C(C)C	-1	0	0	43*
COc1ccc(-n2c(=O)c(C#N)c3n(c2=S)CCCCC3)cc1	13	0	0	11
O=C1OC(c2nn3c(-c4ccco4)nnc3s2)Cc2ccccc21 (stereo not given)	-8	0	1	-16
COc1ccc(C2CC(C(F)(F)F)n3nc(C(=O)Nc4cccc(C(F)(F)F)c4)cc3N2)cc1OC (stereo not given)	3	0	1	5
SMILES	MITF inh	FBW7 activator	GPR151 activ	TEAD-YAP inh
CNS(=O)(=O)c1cccc(C(=O)OCC(=O)c2cc(C)n(Cc3cccs3)c2C)c1	-7	0	1	58*
Cc1ccoc1C(=O)N1CCC(Oc2ccc(C(=O)NCCc3ccccc3)cc2)CC1	-16	0	1	83*
COc1cc(/C=C(/C#N)C(=O)Nc2cccc(C)c2)cc(Br)c1O	-4	0	-1	3
CC(c1cccc(F)c1)n1cc(C(=O)NCCN2CCCC2)nn1 (stereo not given)	-19	0	1	-15
Cc1nc2cc(-c3cccc(F)c3)nn2c(C)c1CCC(=O)O	-3	0	-3	43*
Cc1nc2cc(NC(=O)c3ccc(S(=O)(=O)N(C)C4CCCCC4)cc3)ccc2s1	12	0	0	38*
Cc1sc2nc(C3CCCN(C(=O)C(C)(C)C)C3)[nH]c(=O)c2c1C (stereo not given)	0	0	0	92*
O=C(Nc1ccccc1Cl)c1ccc(F)c(S(=O)(=O)NC2CC2)c1	0	0	-2	-8
CC(C)N(C(=O)c1ccc(-c2nc3ccccc3s2)cc1)C(C)C	-11	0	-1	54*
CCCOC(=O)c1ccc(NC(=O)c2ccc(C(C)(C)C)cc2)cc1	11	0	0	-58
Cc1cccc(N=C2NC(=O)/C(=C\c3ccc(N(C)C)cc3)S2)c1	6	1	0	42*
Cc1cnc(-c2ccc(C(=O)NC3CC3)cc2)nc1NC1CC1	9	0	-1	6
O=C(Nc1ccc(Br)cc1)c1cnn2ccccc12	6	0	-3	32*
Cc1ccc(COc2ccc(CO)cc2Cl)cc1	7	0	-1	33*
N=C1/C(=C/c2ccc(SCc3ccco3)o2)C(=O)N=C2SC=CN12	27	0	0	-25
O=C(Nc1nc(-c2ccncc2)cs1)c1ccc(S(=O)(=O)N2CCCCC2)cc1	5	0	0	-2
CC(=NC#N)c1c(C(F)(F)F)[nH]n(-c2nc3ccccc3s2)c1=O	2	0	-7	42*
CCOC(=O)c1cccc(C(=O)NC2=NN(c3ccccc3)C(=O)C2)n1	-25	51*	1	0
COc1ccc(-c2nc3c(=O)n(C)c(=O)nc-3n(C)n2)cc1	5	0	-9	98*
COCCOC(=O)c1[nH]c2c(c1C)C(=O)CC(c1cc(OC)ccc1OC)C2 (stereo not given)	-2	0	1	44*
CCC(=O)Nc1cccc(NC(=O)CSc2nnnn2-c2ccccc2)c1	5	0	-1	8
COc1ccc(Nc2ncnc3sc4c(c23)CCC4)cc1O	5	0	-1	37*
COc1ccc(C(=O)NNc2ccc([N+](=O)[O-])cc2)cc1OC	-5	0	4	-6
COc1ccc2nc(-c3ccc(N)cc3)[nH]c2c1	1	0	-7	54*
COc1ccc([N+](=O)[O-])cc1NC(=O)c1cccc(Br)c1	6	0	-1	4
SMILES	MITF inh	FBW7 activator	GPR151 activ	TEAD-YAP inh
Oc1ccc(-c2ccc(OCCCc3ccccn3)nc2)cc1	-2	0	-1	-93
CC(NC(=O)c1ccc(F)cc1)c1ccc2c(c1)OCCO2 (stereo not given)	5	0	0	-1
CSc1nc(N2CCCCC2)c2cnn(CCN)c2n1	1	0	4	-1
O=C(NC1CCCCC1)NC1CCN(Cc2nnnn2Cc2ccco2)CC1	-13	0	-1	0
O=C1c2cccc3cccc(c23)N1Cc1cc([N+](=O)[O-])cc2c1OCOC2	7	1	0	5
Cc1cc(/C=N/Nc2ncnc(N)c2[N+](=O)[O-])c(C)n1-c1ccccc1	16	-1	-8	83*
CC(=O)N1CCN(CC(=O)NC(c2ccccc2)c2ccccc2)CC1	-4	6.2*	0	0
CCOC(=O)c1c(NC(=O)/C=C/c2ccc(C(C)C)cc2)sc2c1CCCC2	3	0	0	-1
CCN1CCN(Cc2nnnn2Cc2ccco2)CC1	10	0	-1	17
Cc1c(C(=O)Nc2ccccc2F)sc2ncnc(N3CCN(c4ccccc4)CC3)c12	17	1.9*	0	-13
O=C(Cc1c(F)cccc1Cl)N1CCC(c2ccncc2)CC1	15	0	0	42*
